Source: PubChem
An excerpt weighted towards active compounds, which were near 4% of everything screened.
FAS TE block: blocks the thioesterase domain of human fatty acid synthase; P49327; recombinant FAS-TE, OMFH fluorogenic substrate, fluorescence endpoint; inhibition, % at 15 µM; 360,000 compounds, 0.67% hits; AID 602261;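 active = compounds whose normalised, plate-corrected inhibition of enzyme fluorescence in the single-dose primary screen is 50% or more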
ADAM10 inh: inhibits human ADAM10; 370,000 compounds, 0.62% hits; recombinant ADAM10, EDANS/DABCYL FRET peptide cleavage, 3 h; O14672; inhibition, % at 7 µM;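 active = inhibition above a per-campaign cutoff equal to the mean of compounds falling between control-based bounds plus 3 SD, cut at about 20% in these data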
GRIN3A LBD mod: NR3A (human) ligand-binding domain modulation; NR3A LBD differential scanning fluorimetry, Tm shift; 0% = protein alone, 100% = glycine-bound protein; Tm shift relative to glycine control, % at 25 µM; 340,000 compounds, 2.5% hits;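 active = melting temperature shift of at least 10% of the positive control shift, at one fixed dose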
aDG glyco up: alpha-DG glycosylation activation. Pro5-aDG cells, alpha-DG glycosylation AlphaScreen (IIH6); 0% Pro5, 100% B10-LARGE cell signal. activation, % at 10 µM. 360,000 compounds, 0.22% hits;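 active = activation of at least 8% versus controls, or a plate z-score of at least 8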;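 also: Pro5 are CHO cells carrying HIG-tagged alpha-DG that lacks glycosylation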
ADAM17 inh: ADAM17 inhibition, QFRET primary screen. P78536. recombinant ADAM17, EDANS/DABCYL FRET peptide cleavage. inhibition, % at 6.95 µM. 370,000 compounds, 0.83% hits. AID 720648;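 active = inhibition above the mean of compounds lying between control limits plus 3 SD, set per campaign, cut at about 8.5% in these data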
Target sequence (P78536 215-824 limits assumed): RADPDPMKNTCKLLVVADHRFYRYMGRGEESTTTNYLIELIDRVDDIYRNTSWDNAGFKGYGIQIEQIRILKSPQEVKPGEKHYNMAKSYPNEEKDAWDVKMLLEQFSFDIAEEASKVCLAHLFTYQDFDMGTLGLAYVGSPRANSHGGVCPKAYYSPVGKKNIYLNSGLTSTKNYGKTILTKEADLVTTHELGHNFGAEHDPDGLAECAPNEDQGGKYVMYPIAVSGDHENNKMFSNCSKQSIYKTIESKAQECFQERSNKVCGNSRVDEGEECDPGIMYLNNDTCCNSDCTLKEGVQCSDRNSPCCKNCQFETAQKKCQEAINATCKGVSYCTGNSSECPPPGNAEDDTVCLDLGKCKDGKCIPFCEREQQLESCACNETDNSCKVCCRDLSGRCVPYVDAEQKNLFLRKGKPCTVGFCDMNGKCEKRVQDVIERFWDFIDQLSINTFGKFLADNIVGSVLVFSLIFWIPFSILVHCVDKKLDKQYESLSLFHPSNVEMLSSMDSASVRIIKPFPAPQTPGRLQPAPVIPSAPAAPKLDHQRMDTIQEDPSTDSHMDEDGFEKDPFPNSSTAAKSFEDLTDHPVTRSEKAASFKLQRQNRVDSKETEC
A number is an active result; n = inactive; x = not tested or not shown.

SMILES	FAS TE block	ADAM10 inh	GRIN3A LBD mod	aDG glyco up	ADAM17 inh
COc1ccc(N=Nc2cnc(C)nc2-c2ccccc2)cc1	n	n	n	n	n
N#Cc1ccccc1NC(=O)c1ccccc1OCC(=O)Nc1ccc2c(c1)oc1ccccc12	n	n	23.0	n	n
Cc1ccc(Nc2nc(-c3ccccc3)cs2)nc1	n	n	n	n	n
N#CCSc1nc(-c2ccccc2)c2cc(Cl)ccc2n1	n	n	18	n	n
COc1ccc(-c2nc(CCl)cs2)cc1OC	n	n	n	n	n
Cc1ccc(/C=N/NC(=O)c2nnn(-c3nonc3N)c2CSc2ccc(Cl)cc2)o1	n	n	21.0	n	n
O=C(NNC(=O)c1ccncc1)Nc1ccccc1	n	n	n	n	n
CCC(=O)Nc1cc2c3c(c1)CCN3C(=O)CC2	n	n	11.3	n	n
CCOC(=O)c1ccc(Nc2ccc(-c3ccc(OC)c(OC)c3)nn2)cc1	n	n	26.1	n	n
COc1ccccc1OCC(=O)N1CCN(C(=O)c2ccco2)CC1	n	n	10	n	n
CCOc1ccc(N(CC(=O)NC2CCCC2)C(=O)CCCC(=O)Nc2ccccn2)cc1	n	n	n	n	n
CCO/C=N/Nc1nc(C(F)(F)F)nc2c1cnn2Cc1ccccc1	n	n	13	n	n
O=C(Nc1cccc(C(F)(F)F)c1)c1ccccc1NC(=O)C1CCCCC1	n	n	10.5	n	n
CCOC(=O)Cn1c(=NC(=O)c2cc(-c3cccs3)nc3ccccc23)sc2cc(S(N)(=O)=O)ccc21	n	n	26	n	n
Cc1ccc(NC(=S)NC(=O)c2ccc(-c3ccc(Cl)cc3)o2)c(O)c1	n	n	34	n	n
CSc1nc2ccc(NC(=O)c3ccco3)cc2s1	n	n	n	n	n
COc1cc(/C=N/n2cnc3c(sc4nc(C)cc(C)c43)c2=O)ccc1O	x	x	26	x	x
COc1ccc(Cl)cc1Nc1nc(-c2cccnc2)cs1	n	n	23.6	n	n
COc1ccc(NC2CCCN(C(=O)CCc3scnc3C)C2)cc1 (configuration not stated)	n	n	14.1	n	n
O=c1[nH][nH]c2c1[C@@H](c1ccc(F)cc1)O[C@H](CCOCc1ccccc1)C2	n	n	x	n	n
O=[N+]([O-])c1ccc(/C=C/C2=NN(c3ccccc3)C(c3ccco3)C2)o1 (configuration not stated)	n	n	199	n	n
Oc1ccc(-c2csc(-c3c[nH]c4ccccc34)n2)c(O)c1	n	n	34.4	n	n
CC(=O)c1cccc(NC(=O)C(C)OC(=O)c2cc(C)oc2C)c1 (configuration not stated)	n	n	n	n	n
O=C(Nc1ccc(Cl)c(Cl)c1)Nc1ccccc1O	n	n	466	n	n
Cc1ncc(N=Nc2ccccc2Cl)c(-c2ccccc2)n1	n	n	17	n	n
SMILES	FAS TE block	ADAM10 inh	GRIN3A LBD mod	aDG glyco up	ADAM17 inh
O=C(N/N=C/c1c[nH]c2ccc(Br)cc12)c1ccccn1	n	n	10	n	n
Fc1ccc(Nc2ccc(-c3ccc(F)cc3)nn2)cc1	n	n	26.3	n	n
Cc1ccc(O)c(NC(=S)NC(=O)Cc2ccc(Cl)cc2)c1	n	n	n	n	n
Clc1ccc2[nH]c3c(c2c1)CCc1cn[nH]c1-3	n	n	18	n	n
Cc1ccsc1C(=O)Nc1ccc(OCc2ccccc2)cc1	n	n	18	n	n
CCOC(=O)c1c(C)noc1-c1ccco1	n	n	n	n	n
O=C(Nc1ccc(Br)cc1F)c1ccc2c(c1)N(Cc1ccccc1)C(=O)CS2=O (configuration not stated)	n	n	14	n	n
O=C1C=C(Nc2ccccc2)C(=O)c2ccccc21	n	n	n	n	n
S=C(NCCc1ccccc1)Nc1ccc(Nc2ccccc2)cc1	n	n	22.8	n	n
CCOc1ccc(CSC(CC(=O)O)C(=O)O)cc1 (configuration not stated)	n	n	n	n	n
CC(=O)n1cc(/C=N/NC(=O)c2ccc([N+](=O)[O-])cc2)c2ccccc21	n	n	21.4	n	n
COc1cc(OC)c(OC)cc1C#N	n	n	n	n	n
CC12CC(NC(=O)N1c1cccc(C(=O)N3CCCCC3)c1)c1ccccc1O2 (configuration not stated)	n	n	n	n	n
C=CCN1C(=O)C(C)(C)N(C(=O)c2cccc([N+](=O)[O-])c2)c2ccccc21	n	n	n	n	n
O=C1c2ccccc2NC(c2ccc(-c3cccs3)o2)N1O (configuration not stated)	n	n	n	n	n
Cc1ccc(CSC(Nc2ccc(F)cc2)=C(C#N)C#N)cc1	n	21	n	n	n
Cc1ccc(-c2csc(-c3c[nH]c4ccccc34)n2)c(C)c1	n	n	24.0	n	n
COC(=O)C1C(=O)C2=C(CC1C)NC(C)=C(C(=O)OCCOc1ccccc1)C2c1ccc(C)o1 (configuration not stated)	n	n	n	n	n
COc1ccc2c(Cl)c(C(=O)N/N=C/c3ccc4c(c3)OCO4)sc2c1	n	n	19.1	n	n
Cc1cc(C)c2nc(NC(=O)[C@@H](NC(=O)c3cccc(S(=O)(=O)N4CCOCC4)c3)C(C)C)sc2c1	n	n	34	n	n
O=C(CCCOc1ccc(Cl)cc1Cl)N/N=C/c1ccc(Cl)cc1	n	n	n	n	n
COc1ccc(CC(=O)NCCc2ccc(OC)c(OC)c2)cc1	n	n	n	n	n
COc1ccc(CN[C@@H]2CC[C@@]34CCCN3C(=O)CCC[C@H]4C2)cc1	x	n	x	x	n
Cc1cccc(C)c1NC(=O)c1ccc([N+](=O)[O-])s1	n	n	n	n	n
O=C(COC(=O)c1ccc(S(=O)(=O)N2CCCC2)cc1)Nc1ccc(Cl)cc1	n	n	n	n	n
Cc1cc(NS(=O)(=O)c2ccc(NC(=O)c3ccoc3C)cc2)nc(C)n1	n	n	n	n	n
